From PubChem BioAssay
Activity calls are given as the source filed them. Unless noted, the rule behind the calls is not given here.

What was measured:
[1] = system: Wnt5a (protein binding on small-molecule microarray); assay: Wnt5a binders on small-molecule microarray, primary screen, biophysical, 635/667 nm fluorescence (AID 1142); conditions: 635 nm fluorescence, higher = more signal;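 note: fluorescence read at 667 nm with signal to noise per printed feature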
[2] = cell viability in Huh7 cells, primary screen, cytotoxicity control for HCV replication inhibitor project, CellTiter-Glo luminescence, basal, 48 h (AID 1143); conditions: Huh7 HCV replicon, higher = more signal, called active from +8 up or from −8 down;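 note: Huh7 hepatoma cells carrying a hepatitis C replication reporter with no stimulus; test concentration not given here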
[3] = P. aeruginosa biofilm formation inhibitors, primary screen, PAO1 strain, BacTiter-Glo luminescence, LB-PBS (AID 1144); conditions: 12 h, higher = more signal
[4] = CREB reporter modulators without forskolin, primary screen, cell-based, PC12, CRE-LacZ reporter, unstimulated (AID 1145); conditions: no forskolin, luminescence, 4.5 h, higher = more signal, called active from +8 up or from −8 down
[5] = CREB reporter modulators under forskolin, primary screen, cell-based, PC12, CRE-LacZ reporter, forskolin-stimulated (AID 1146); conditions: luminescence, 4.5 h, higher = more signal, called active from +8 up or from −8 down;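 note: PC12 cells with 6xCRE LacZ reporter stimulated by forskolin 10 µM; beta-galactosidase reporter signal reflecting CREB driven transcription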
[6] = biological target: Streptavidin (Streptomyces avidinii) (UniProt P22629); assay: streptavidin binders on small-molecule microarray, primary screen, artefact control for SMM compound annotation, biophysical, 635/667 nm fluorescence (AID 1147); conditions: streptavidin binding, higher = more signal;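 note: signal reflects streptavidin binding to arrayed compounds as a control protein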
Chain of Streptavidin (Streptomyces avidinii) (P22629 whole entry, looked up): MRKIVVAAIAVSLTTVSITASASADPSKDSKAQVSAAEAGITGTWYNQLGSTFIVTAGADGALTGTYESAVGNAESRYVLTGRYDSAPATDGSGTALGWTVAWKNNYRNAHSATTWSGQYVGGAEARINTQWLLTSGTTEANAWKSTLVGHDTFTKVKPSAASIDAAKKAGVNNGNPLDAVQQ

[7] = small-molecule binders of probe aInhba, primary screen, biochemical, small-molecule microarray, 635/667 nm fluorescence (AID 1148); conditions: higher = more signal;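 note: score merges 667nm spot fluorescence with signal-to-noise for antibody binding to printed compounds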
Torsin-1A (Homo sapiens) [8] = biological target: Torsin-1A (Homo sapiens) (UniProt O14656); assay: torsin A binders from cell lysate, primary screen, small-molecule microarray, wild-type, 635/667 nm (AID 1149); conditions: COS7 hTOR1A-WT lysate, 635 nm fluorescence, higher = more signal
Chain of Torsin-1A (Homo sapiens) (O14656 whole entry, looked up): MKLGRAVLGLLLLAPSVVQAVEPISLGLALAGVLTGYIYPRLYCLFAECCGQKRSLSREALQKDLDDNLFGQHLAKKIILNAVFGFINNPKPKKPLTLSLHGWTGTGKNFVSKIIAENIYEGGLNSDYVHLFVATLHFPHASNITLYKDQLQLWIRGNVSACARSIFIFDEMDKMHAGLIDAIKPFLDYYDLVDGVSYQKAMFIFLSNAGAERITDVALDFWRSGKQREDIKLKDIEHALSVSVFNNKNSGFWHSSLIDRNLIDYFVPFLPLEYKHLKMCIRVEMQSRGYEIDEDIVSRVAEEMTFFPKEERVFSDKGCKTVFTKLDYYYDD

Torsin-1A (Homo sapiens) [9] = biological target: Torsin-1A (Homo sapiens) (UniProt O14656); assay: small-molecule binders of mutant TOR1A in lysate, primary screen, cell lysate, small-molecule microarray, COS7 lysate, 635/667 nm fluorescence (AID 1150); conditions: COS7 hTOR1A mutant lysate, 635 nm fluorescence, higher = more signal;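 note: score pools 667 nm emission and signal to noise measuring lysate protein binding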
[10] = system: Sonic hedgehog protein (Shh); assay: small-molecule binders of Shh protein, primary screen, biochemical, small-molecule microarray, 635/667 nm fluorescence (AID 1151); conditions: small-molecule microarray binding, 635 nm fluorescence; higher = more signal;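 note: Shh protein binding to compounds spotted on small-molecule microarray slides; score combines spot fluorescence intensity with signal-to-noise across triplicate slides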

| Compound | composite z-score [1] | z-score [2] | z-score [3] | z-score [4] | z-score [5] | composite z-score [6] | composite z-score [7] | composite z-score (Torsin-1A (Homo sapiens) [8]) | composite z-score (Torsin-1A (Homo sapiens) [9]) | composite z-score [10] |
| --- | --- | --- | --- | --- | --- | --- | --- | --- | --- | --- |
| C=CC[C@@H]1C=C[C@H](ON=C(C)CCN2CCc3nc(CC)c(CC)cc3C2)[C@@H](CO)O1 | 0.255 | -0.667 (inactive) | 0.983 (inactive) | 3.51 (inactive) | 0.319 (inactive) | 0.372 | 0.0785 | 0.97 | 1.12 | 1.85 |
| COCCCNC(=O)[C@@]1(Sc2ccc(C)cc2)CC(=O)N(Cc2ccccc2)[C@@H]1c1ccc(CO)cc1I | 0.129 | -1.25 (inactive) | 0.501 (inactive) | -0.232 (inactive) | 1.48 (inactive) | -0.684 | 0.106 | 0.234 | 0.0773 | -0.772 |
| CC(C)=NOCc1cccc(-c2cc(-c3ccccc3)no2)c1 | 0.118 | 0.525 (inactive) | -0.14 (inactive) | -0.437 (inactive) | 0.345 (inactive) | 0.468 | 0.106 | 0.533 | 0.247 | 0.826 |
| COC(=O)[C@]1(CO)N=C(c2ccc(OCCCO)cc2)O[C@@H]1c1ccccc1N=[N+]=[N-] | 0.421 | 0.159 (inactive) | 0.393 (inactive) | -0.609 (inactive) | -0.736 (inactive) | -0.435 | 0.0646 | 1.85 | 1.9 | 2.05 |
| O=C1[C@H]2[C@H]3[C@H](O)[C@H](O)CC(=NOCc4ccccc4)[C@H]3CC[C@H]2C(=O)N1c1ccc(F)cc1F | -0.0542 | -0.627 (inactive) | -0.665 (inactive) | -0.926 (inactive) | -0.14 (inactive) | -0.899 | -0.536 | -0.0184 | -0.013 | -0.311 |
| Cc1ccc(F)cc1S(=O)(=O)N[C@@H]1CCN(Cc2ccc(CC(C)C)cc2)C1 | -0.524 | -4.94 (inactive) | -0.158 (inactive) | -0.683 (inactive) | 0.673 (inactive) | -0.758 | -0.231 | 0.492 | -0.859 | 0.15 |
| CO[C@H]1COC(=O)CC=C[C@H](C)[C@@H](NS(=O)(=O)c2ccc(C)cc2)COC(=O)CC=C[C@@H]1C | 0.0341 | -1.82 (inactive) | -0.63 (inactive) | -0.971 (inactive) | -0.562 (inactive) | -0.0767 | -0.127 | 0.693 | 0.722 | 0.936 |
| CN(C)CCCNC(=O)[C@@H]1c2ccccc2C(=O)N(Cc2cc(F)cc(C(F)(F)F)c2)[C@H]1c1ccc(CO)cc1 | 0.095 | -1.77 (inactive) | -0.101 (inactive) | 0.351 (inactive) | 0.159 (inactive) | -0.621 | -0.0849 | 0.65 | -0.348 | 0.388 |
| CO[C@H]1COC(=O)[C@H](C)COC(=O)CC=C[C@@H](C)[C@H](OC)COC(=O)CC=C[C@@H]1C | 0.185 | -0.0182 (inactive) | -0.272 (inactive) | -0.474 (inactive) | 0.592 (inactive) | -0.436 | -0.128 | 1.03 | 0.666 | 1.55 |
| CO[C@@H]1COC(=O)[C@@H]2CCCN2C(=O)[C@@H](C)COC(=O)[C@H](COCc2ccccc2)NC(=O)CC=C[C@H]1C | -0.127 | -0.388 (inactive) | -0.623 (inactive) | -0.799 (inactive) | 0.435 (inactive) | 0.107 | -0.172 | 0.999 | 0.121 | 0.731 |
| CO[C@@H]1COC(=O)CC=C[C@@H](C)[C@@H]2C=C[C@H](O)[C@@H](COC(=O)[C@H](C)NC(=O)CC=C[C@H]1C)O2 | 0.0389 | -2.59 (inactive) | -0.972 (inactive) | -0.324 (inactive) | 0.194 (inactive) | -0.408 | -0.265 | 1.44 | 1.81 | 2.13 |
| CN1C(=O)C2C=CC(C(O)c3ccc(Br)cc3)N(N(c3ccccc3)c3ccccc3)C2C1=O (stereo not given) | -0.0158 | -0.776 (inactive) | -1.19 (inactive) | 1 (inactive) | -0.342 (inactive) | 1.04 | -0.0375 | 0.293 | -0.135 | -0.583 |
| CCOC(=O)[C@H](Cc1ccccc1)NC(=O)CCC1CC(OC(=O)NCCc2ccc(F)cc2)CC2(CCCC(COC(=O)NCC(c3ccccc3)c3ccccc3)O2)O1 (stereo not given in full) | 0.0879 | -0.792 (inactive) | 0.338 (inactive) | 0.286 (inactive) | 1.23 (inactive) | 0.388 | -0.248 | -0.0715 | 0.656 | 0.719 |
| CN(C)c1ccc(C(O)C2C=CC3C(=O)N(c4ccccc4)C(=O)C3N2Nc2ccccc2F)cc1 (stereo not given) | 0.0698 | -1.3 (inactive) | 0.136 (inactive) | 2.56 (inactive) | 1.03 (inactive) | 0.557 | -0.125 | 0.221 | 0.15 | -0.378 |
| COc1cccc([C@@H]2Oc3ccc(Br)cc3C(=O)[C@H]2O)c1 | 0.134 | -3.91 (inactive) | -0.591 (inactive) | 4.08 (inactive) | 0.136 (inactive) | 0.286 | -0.089 | 0.561 | 1.1 | 0.936 |
| Cn1c(=O)n2n(c1=O)[C@H]1[C@H](O)[C@@H]3O[C@@H]3C(=NOC[C@@H](O)COCc3ccco3)[C@H]1CC2 | 0.0562 | -0.0843 (inactive) | 0.0712 (inactive) | 0.248 (inactive) | 0.496 (inactive) | 0.548 | 0.0345 | 0.547 | 0.266 | 0.582 |
| CCCNC(=O)OC[C@H]1O[C@H](CCON=C[C@@H](OC)[C@H](C)C=CCC(=O)OC)C=C[C@@H]1Oc1ccc(OC)cc1 | -0.0615 | -0.444 (inactive) | 1.18 (inactive) | 3.46 (inactive) | 0.963 (inactive) | -0.351 | -0.206 | 0.525 | 0.422 | 1.05 |
| O[C@@H](Cc1ccccc1)[C@H]1C2C=CCCC(c3ccccc3)=C2CN1Cc1cccc(Cl)c1 (stereo not given in full) | 0.0825 | -1.31 (inactive) | -0.577 (inactive) | 2.58 (inactive) | 1.44 (inactive) | 0.26 | 0.0355 | 0.762 | 0.144 | 0.733 |
| CCOC(=O)CCN1C(=O)[C@H]2[C@H]3[C@H](O)[C@H](O)CC(=NOCc4ccccc4)[C@@H]3CC[C@H]2C1=O | -0.0682 | -1.25 (inactive) | 0.324 (inactive) | -0.294 (inactive) | 0.0433 (inactive) | 0.115 | -0.186 | 0.434 | 0.496 | 0.612 |
| CC(CCN1CCc2nc(-c3ccccc3)c(-c3ccccc3)cc2C1)=NOC[C@@H](C)[C@H](OCc1ccccc1)C(C)C | -0.492 | 0.232 (inactive) | -0.612 (inactive) | 2.07 (inactive) | -0.17 (inactive) | -0.717 | -0.261 | -2.11 | -1.21 | -0.819 |
| O=C1[C@H]2[C@H]3[C@H](O)[C@H](O)CC(=NOC[C@@H](O)COCc4ccco4)[C@H]3CC[C@H]2C(=O)N1c1cccc(Oc2ccccc2)c1 | -0.31 | -0.6 (inactive) | -0.0166 (inactive) | -0.21 (inactive) | 0.452 (inactive) | -0.393 | -0.285 | 0.626 | 0.948 | -0.621 |
| CC(=O)OC[C@H]1O[C@H](CC=NOC[C@@H](C)[C@H](OCc2ccccc2)C(C)C)C=C[C@@H]1OC(C)=O | -0.0373 | -0.23 (inactive) | -0.369 (inactive) | 2.04 (inactive) | 0.494 (inactive) | -0.0152 | -0.0504 | -0.0387 | 0.0881 | 0.583 |
| CC(=O)OC[C@H]1O[C@H](CCON=C[C@@H](C)[C@H](OCc2ccccc2)C(C)C)C=C[C@@H]1OC(C)=O | -0.0629 | -0.305 (inactive) | 0.0966 (inactive) | 1.16 (inactive) | 0.598 (inactive) | 0.133 | -0.199 | 0.658 | 0.284 | 0.372 |
| CC1(C)OCC(C(O)C2=CCCCC2=O)CO1 (stereo not given) | 0.24 | 0.956 (inactive) | -0.432 (inactive) | -0.431 (inactive) | 0.476 (inactive) | 0.412 | -0.133 | 0.429 | 0.803 | 1.5 |
| CCOC(=O)CCN1C(=O)[C@H]2[C@H]3[C@H](O)[C@H](O)CC(=O)[C@H]3CC[C@H]2C1=O | 0.0032 | -3.04 (inactive) | -0.829 (inactive) | 0.429 (inactive) | -0.236 (inactive) | 0.275 | -0.183 | 0.269 | 0.326 | 0.693 |
| CCCNC(=O)OC[C@H]1O[C@H](CCON=C2[C@H]3CCn4c(=O)n(-c5ccccc5)c(=O)n4[C@H]3[C@H](O)[C@@H]3O[C@H]23)C=C[C@@H]1Oc1ccc(OC)cc1 | 0.14 | -0.0238 (inactive) | 1.01 (inactive) | 0.899 (inactive) | 0.301 (inactive) | -0.28 | 0.0294 | 0.0932 | 0.565 | 0.572 |
| COC(=O)[C@H](C)NC(=O)CCC1CC(OC(=O)NCc2ccc3c(c2)OCO3)CC2(CCCC(COC(=O)NCCOc3ccccc3)O2)O1 (stereo not given in full) | 0.12 | -1.55 (inactive) | -1.53 (inactive) | -0.349 (inactive) | -0.422 (inactive) | 0.607 | -0.128 | 0.248 | 0.492 | 1.67 |
| CCN1C(=O)[C@H]2[C@H]3[C@H](O)[C@H](O)CC(=NOCc4ccccc4)[C@H]3CC[C@H]2C1=O | -0.0887 | 0.856 (inactive) | -0.784 (inactive) | 0.25 (inactive) | -0.332 (inactive) | 0.201 | -0.189 | 0.171 | 0.46 | 0.109 |
| COc1ccc(O[C@H]2C=C[C@@H](c3ccccc3)O[C@@H]2COC(=O)N2CCCCC2)cc1 | -0.19 | -0.259 (inactive) | 0.615 (inactive) | 0.929 (inactive) | 0.197 (inactive) | -0.221 | -0.108 | 0.205 | 0.125 | 0.147 |
